# Results from the supplement of paper PMC7057948, “A genome-wide approach for identification and characterisation of metabolite-inducible systems” (Nature Communications, 2020).
# Test system: AcoR/P_H16_RS19445 acetoin biosensor (pEH052)
# Assay: relative induction of RFP reporter vs primary effector; higher = stronger activation
# Conditions: inducer concentration 5 mM; 6 h; Cupriavidus necator H16; minimal medium + 0.4% gluconate
# Experimental: (§1)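 Orthogonality screen of 21 primary inducers against 21 transcription factor/inducible promoter–mRFP biosensors in C. necator H16 in minimal medium, robotic 96-well format, 5 mM inducer, 30 °C. OD-normalised RFP fluorescence was read 6 h later and expressed as relative induction (%) = 100 × (FL compound − FL uninduced)/(FL primary inducer − FL uninduced); mean of n=4. Cognate pairs (100% by definition) omitted.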
row,SMILES,relative induction of RFP reporter
1,C=C(CC(=O)O)C(=O)O [itaconate],7.98%
2,O=C(O)CCO [3-hydroxypropanoate],-1.52%
3,O=C(O)C(O)C(O)C(=O)O (configuration not stated) [tartrate],0.491%
4,O=C(O)C1CCCCC1 [cyclohexane-1-carboxylate],2.02%
5,OC1OC[C@H](O)[C@H](O)[C@H]1O (mixture of isomers) [L-arabinose],-0.298%
6,O=C(O)C(=O)c1ccccc1 [phenylglyoxylate],-2.12%
7,"O=C(O)c1ccc(O)c(O)c1 [3,4-dihydroxybenzoate]",-0.382%
8,C=CC(=O)O [acrylate],-1.36%
9,O=C(O)c1ccccc1 [benzoate],4.78%
10,N[C@@H](Cc1ccc(O)cc1)C(=O)O [L-tyrosine],-2.55%
11,NCCC(=O)O [β-alanine],-2.32%
12,O=C(O)CS(=O)(=O)O [sulfonatoacetate],0.846%
13,O=CO [formate],-0.63%
14,Nc1ccccc1C(=O)C[C@H](N)C(=O)O [L-kynurenine],-1.84%
15,O=C(O)c1ccccc1O [salicylate],-1.02%
16,O=c1[nH]c(=O)c2nc[nH]c2[nH]1 [xanthine],-1.36%
17,N[C@@H](Cc1ccccc1)C(=O)O [L-phenylalanine],-1.77%

# Test system: AraC/P_araBAD L-arabinose biosensor (pEH176)
# Assay: as above
# Conditions: inducer concentration 5 mM; 6 h; Cupriavidus necator H16; minimal medium + 0.4% gluconate
# Experimental: as §1
row,SMILES,relative induction of RFP reporter
1,C=C(CC(=O)O)C(=O)O [itaconate],-0.0132%
2,O=C(O)CCO [3-hydroxypropanoate],-0.0357%
3,O=C(O)C(O)C(O)C(=O)O (configuration not stated) [tartrate],-0.00769%
4,CC(=O)C(C)O (configuration not stated) [acetoin],0.00953%
5,O=C(O)C1CCCCC1 [cyclohexane-1-carboxylate],-0.0317%
6,O=C(O)C(=O)c1ccccc1 [phenylglyoxylate],-0.003%
7,"O=C(O)c1ccc(O)c(O)c1 [3,4-dihydroxybenzoate]",-0.0224%
8,C=CC(=O)O [acrylate],-0.0252%
9,O=C(O)c1ccccc1 [benzoate],-0.00267%
10,N[C@@H](Cc1ccc(O)cc1)C(=O)O [L-tyrosine],0.00497%
11,NCCC(=O)O [β-alanine],-0.0067%
12,O=C(O)CS(=O)(=O)O [sulfonatoacetate],0.0162%
13,O=CO [formate],-0.0317%
14,Nc1ccccc1C(=O)C[C@H](N)C(=O)O [L-kynurenine],-0.00708%
15,O=C(O)c1ccccc1O [salicylate],-0.0255%
16,O=c1[nH]c(=O)c2nc[nH]c2[nH]1 [xanthine],0.0252%
17,N[C@@H](Cc1ccccc1)C(=O)O [L-phenylalanine],-0.0146%

# Test system: BadR/P_H16_RS27200 cyclohexanecarboxylate biosensor (pEH159)
# Assay: as above
# Conditions: inducer concentration 5 mM; 6 h; Cupriavidus necator H16; minimal medium + 0.4% gluconate
# Experimental: as §1
row,SMILES,relative induction of RFP reporter
1,C=C(CC(=O)O)C(=O)O [itaconate],-0.216%
2,O=C(O)CCO [3-hydroxypropanoate],0.0132%
3,O=C(O)C(O)C(O)C(=O)O (configuration not stated) [tartrate],-0.687%
4,CC(=O)C(C)O (configuration not stated) [acetoin],-0.805%
5,OC1OC[C@H](O)[C@H](O)[C@H]1O (mixture of isomers) [L-arabinose],-0.67%
6,O=C(O)C(=O)c1ccccc1 [phenylglyoxylate],-0.214%
7,"O=C(O)c1ccc(O)c(O)c1 [3,4-dihydroxybenzoate]",-0.555%
8,C=CC(=O)O [acrylate],-0.281%
9,O=C(O)c1ccccc1 [benzoate],-0.805%
10,N[C@@H](Cc1ccc(O)cc1)C(=O)O [L-tyrosine],0.136%
11,NCCC(=O)O [β-alanine],-0.428%
12,O=C(O)CS(=O)(=O)O [sulfonatoacetate],-0.423%
13,O=CO [formate],-0.738%
14,Nc1ccccc1C(=O)C[C@H](N)C(=O)O [L-kynurenine],-0.604%
15,O=C(O)c1ccccc1O [salicylate],-0.169%
16,O=c1[nH]c(=O)c2nc[nH]c2[nH]1 [xanthine],-0.537%
17,N[C@@H](Cc1ccccc1)C(=O)O [L-phenylalanine],-0.263%

# Test system: BenM/P_H16_RS09790 benzoate biosensor (pEH148)
# Assay: as above
# Conditions: inducer concentration 5 mM; 6 h; Cupriavidus necator H16; minimal medium + 0.4% gluconate
# Experimental: as §1
row,SMILES,relative induction of RFP reporter
1,C=C(CC(=O)O)C(=O)O [itaconate],-0.0396%
2,O=C(O)CCO [3-hydroxypropanoate],-0.029%
3,O=C(O)C(O)C(O)C(=O)O (configuration not stated) [tartrate],0.00705%
4,CC(=O)C(C)O (configuration not stated) [acetoin],-0.0473%
5,OC1OC[C@H](O)[C@H](O)[C@H]1O (mixture of isomers) [L-arabinose],-0.0174%
6,O=C(O)C(=O)c1ccccc1 [phenylglyoxylate],16.8%
7,"O=C(O)c1ccc(O)c(O)c1 [3,4-dihydroxybenzoate]",-0.0316%
8,C=CC(=O)O [acrylate],0.00199%
9,N[C@@H](Cc1ccc(O)cc1)C(=O)O [L-tyrosine],-0.0654%
10,NCCC(=O)O [β-alanine],-0.0408%
11,O=C(O)CS(=O)(=O)O [sulfonatoacetate],-0.0067%
12,O=CO [formate],0.0137%
13,Nc1ccccc1C(=O)C[C@H](N)C(=O)O [L-kynurenine],-0.0309%
14,O=C(O)c1ccccc1O [salicylate],1.72%
15,O=c1[nH]c(=O)c2nc[nH]c2[nH]1 [xanthine],-0.0092%
16,N[C@@H](Cc1ccccc1)C(=O)O [L-phenylalanine],-0.0737%
